Inconclusive results are not listed. Activity calls are given as the source filed them. Unless noted, calls come from the whole dose curve; as a rule, active = well fitted curve in the direction sought with a large enough effect; inconclusive = small, poorly fitted or top-dose-only effect, or another doubt; inactive = no such curve, though single readings can be large; an effect the other way counts as inactive or inconclusive.

We go through 33 compounds from PubChem BioAssay (NCATS).

The target in assay [1] is D(1A) dopamine receptor (Homo sapiens) (UniProt P21728). In words: HTS Assay for Allosteric Agonists of the Human D1 Dopamine Receptor: Primary Screen for Agonists (AID 488981). Note: 0% is about no effect. Put shortly: (§1)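 Tetracycline-induced HEK293 Trex D1 cells with forced coupling to calcium, loaded with no-wash calcium dye; kinetic fluorescence read 180 s after compound addition for agonism, then a further 180 s after an EC20 dopamine challenge for potentiation.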

Assay [2] has the same target. In words: HTS Assay for Allosteric Agonists of the Human D1 Dopamine Receptor: Primary Screen for Potentiators (AID 488982). Note: 0% is about no effect. Put shortly: as §1
Assay [3] has the same target. In words: HTS Assay for Allosteric Agonists of the Human D1 Dopamine Receptor: Primary Screen for Antagonists (AID 488983).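 Note: calcium flux response to an EC80 dopamine challenge measured with no-wash dye; nearly all actives have a fitted effect of over 65% in size.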 Note: potency is the fitted concentration of half-maximal effect. In short, it runs like this: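 Cells are induced with tetracycline and incubated overnight at 30 C, then loaded with calcium dye for 30 to 90 minutes at room temperature. Compound addition is followed by a 180 s read, then an EC80 dopamine addition and another 180 s read.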

Assay [4] in a line: Validation screen for small molecules that induce genotoxicity in human embryonic kidney (HEK293T) cells expressing luciferase-tagged ELG1 (AID 493106). Note: potency is the fitted concentration of half-maximal effect. Put shortly: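 Luminescence from an ELG1-luciferase fusion serves as the read-out, rising when genetic stress elevates ELG1 protein. HEK293T reporter cells (2,000 per well) received 23 nL compound, incubated 16 hr at 37 °C, then ONE-Glo for 30 min at room temperature.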

Assay [5] deals with ATPase family AAA domain-containing protein 5 (Homo sapiens) (UniProt Q96QE3). In words: Validation screen for small molecules that inhibit ELG1-dependent DNA repair in human embryonic kidney (HEK293T) cells expressing luciferase-tagged ELG1 (AID 493107). Note: nearly all actives have a fitted effect of over 70% in size. Note: potency is the fitted concentration of half-maximal effect. In short, it runs like this: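 Luminescence from ONE-Glo, developed 30 min at room temperature, served as read-out of ELG1-luciferase levels. Beforehand, reporter HEK293T cells received 5-fluorouridine plus test compound for 16 hr at 37 °C.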

Assay [6] can be described thus: Nrf2 qHTS screen for inhibitors: Validation (AID 493153; active = well fitted inhibition curve with a large enough effect in the main read-out, with a control signal flat, not every such curve was filed as active; note: potency is the fitted concentration of half-maximal effect). The conditions noted are these: Potency: luciferase luminescence; viability change: measured here: cytotoxicity max response. Put shortly:
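Luminescence from an ARE-firefly luciferase reporter in A549 cells gives Nrf2 inhibition; an earlier CellTiter-Fluor fluorescent read flags cytotoxicity. Cells in 5% FBS OPTI-MEM received compound dilution series for 18-24 h at 37°C.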
In general terms: In qHTS, concentration-response curves come from the screen itself.

In assay [7] the target is ATP-dependent 6-phosphofructokinase (Trypanosoma brucei brucei) (UniProt O15648). In words: qHTS Assay to Find Inhibitors of T. brucei phosphofructokinase: hit validation (AID 492961).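 Note: luminescence reports ADP formed as PFK phosphorylates fructose-6-phosphate with ATP; series mostly up to about 51 µM; % is set by controls: 0 for no effect and ±100 for the full control effect.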 In short, it runs like this:
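Compounds titrated; %activity normalized to 0x and 1x enzyme controls, curve-fitted. Readout: ADP-Glo luminescence after 45 min room-temperature reaction of 1.25 nM PFK, 0.1 mM ATP, 0.5 mM F6P, pH 8.0.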

For assay [8], the target named is Thyrotropin-releasing hormone receptor (Homo sapiens) (UniProt P34981). In words: qHTS for Small Molecule Agonists and Allosteric Enhancers of Human TRH Receptor: Validation Screen for Agonists (AID 493127;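 active = calcium activation more than 3 SD above the typical response in the agonist read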;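 note: intracellular calcium rise by fluo-8 fluorescence before TRH EC20 addition; 0% is about no effect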). The conditions noted are these: TRH receptor agonist cell assay; at 2 µM; stronger effect = higher value. In short, it runs like this: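 Cells 2000/well, 10% FCS, 18 h 33.5C/5% CO2 → fluo-8 Ca dye, RT 30 min–1.5 h → FDSS baseline 10 × 1 s → compound added → 230 cycles (1 s/cycle) agonist mode. TRH controls.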
Thyrotropin-releasing hormone receptor (Homo sapiens), sequence (P34981 whole entry, looked up): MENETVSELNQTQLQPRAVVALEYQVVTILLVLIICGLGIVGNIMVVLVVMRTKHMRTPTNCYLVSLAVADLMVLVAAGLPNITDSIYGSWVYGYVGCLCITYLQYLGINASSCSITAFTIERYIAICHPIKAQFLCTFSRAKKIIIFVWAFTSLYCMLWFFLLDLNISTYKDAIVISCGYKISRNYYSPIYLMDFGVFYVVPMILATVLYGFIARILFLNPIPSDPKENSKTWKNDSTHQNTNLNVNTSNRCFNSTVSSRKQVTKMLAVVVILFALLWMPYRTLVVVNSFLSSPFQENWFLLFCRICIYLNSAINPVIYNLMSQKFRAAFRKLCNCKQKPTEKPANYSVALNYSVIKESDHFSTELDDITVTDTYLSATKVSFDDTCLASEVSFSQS

D(1A) dopamine receptor (Homo sapiens), sequence (P21728 whole entry, looked up): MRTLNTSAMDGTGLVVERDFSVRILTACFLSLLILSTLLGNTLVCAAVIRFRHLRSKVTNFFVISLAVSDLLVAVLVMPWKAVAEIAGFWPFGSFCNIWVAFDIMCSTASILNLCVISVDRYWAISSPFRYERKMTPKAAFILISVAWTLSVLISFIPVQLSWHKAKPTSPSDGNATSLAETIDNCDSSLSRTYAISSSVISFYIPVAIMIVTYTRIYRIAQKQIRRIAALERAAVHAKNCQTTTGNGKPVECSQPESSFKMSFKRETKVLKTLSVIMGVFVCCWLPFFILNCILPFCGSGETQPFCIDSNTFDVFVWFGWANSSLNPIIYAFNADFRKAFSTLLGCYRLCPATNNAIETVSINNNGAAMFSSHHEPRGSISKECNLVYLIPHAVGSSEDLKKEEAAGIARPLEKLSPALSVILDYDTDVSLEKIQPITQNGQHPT
ATPase family AAA domain-containing protein 5 (Homo sapiens), sequence (Q96QE3 whole entry, looked up, the tested form may be a part): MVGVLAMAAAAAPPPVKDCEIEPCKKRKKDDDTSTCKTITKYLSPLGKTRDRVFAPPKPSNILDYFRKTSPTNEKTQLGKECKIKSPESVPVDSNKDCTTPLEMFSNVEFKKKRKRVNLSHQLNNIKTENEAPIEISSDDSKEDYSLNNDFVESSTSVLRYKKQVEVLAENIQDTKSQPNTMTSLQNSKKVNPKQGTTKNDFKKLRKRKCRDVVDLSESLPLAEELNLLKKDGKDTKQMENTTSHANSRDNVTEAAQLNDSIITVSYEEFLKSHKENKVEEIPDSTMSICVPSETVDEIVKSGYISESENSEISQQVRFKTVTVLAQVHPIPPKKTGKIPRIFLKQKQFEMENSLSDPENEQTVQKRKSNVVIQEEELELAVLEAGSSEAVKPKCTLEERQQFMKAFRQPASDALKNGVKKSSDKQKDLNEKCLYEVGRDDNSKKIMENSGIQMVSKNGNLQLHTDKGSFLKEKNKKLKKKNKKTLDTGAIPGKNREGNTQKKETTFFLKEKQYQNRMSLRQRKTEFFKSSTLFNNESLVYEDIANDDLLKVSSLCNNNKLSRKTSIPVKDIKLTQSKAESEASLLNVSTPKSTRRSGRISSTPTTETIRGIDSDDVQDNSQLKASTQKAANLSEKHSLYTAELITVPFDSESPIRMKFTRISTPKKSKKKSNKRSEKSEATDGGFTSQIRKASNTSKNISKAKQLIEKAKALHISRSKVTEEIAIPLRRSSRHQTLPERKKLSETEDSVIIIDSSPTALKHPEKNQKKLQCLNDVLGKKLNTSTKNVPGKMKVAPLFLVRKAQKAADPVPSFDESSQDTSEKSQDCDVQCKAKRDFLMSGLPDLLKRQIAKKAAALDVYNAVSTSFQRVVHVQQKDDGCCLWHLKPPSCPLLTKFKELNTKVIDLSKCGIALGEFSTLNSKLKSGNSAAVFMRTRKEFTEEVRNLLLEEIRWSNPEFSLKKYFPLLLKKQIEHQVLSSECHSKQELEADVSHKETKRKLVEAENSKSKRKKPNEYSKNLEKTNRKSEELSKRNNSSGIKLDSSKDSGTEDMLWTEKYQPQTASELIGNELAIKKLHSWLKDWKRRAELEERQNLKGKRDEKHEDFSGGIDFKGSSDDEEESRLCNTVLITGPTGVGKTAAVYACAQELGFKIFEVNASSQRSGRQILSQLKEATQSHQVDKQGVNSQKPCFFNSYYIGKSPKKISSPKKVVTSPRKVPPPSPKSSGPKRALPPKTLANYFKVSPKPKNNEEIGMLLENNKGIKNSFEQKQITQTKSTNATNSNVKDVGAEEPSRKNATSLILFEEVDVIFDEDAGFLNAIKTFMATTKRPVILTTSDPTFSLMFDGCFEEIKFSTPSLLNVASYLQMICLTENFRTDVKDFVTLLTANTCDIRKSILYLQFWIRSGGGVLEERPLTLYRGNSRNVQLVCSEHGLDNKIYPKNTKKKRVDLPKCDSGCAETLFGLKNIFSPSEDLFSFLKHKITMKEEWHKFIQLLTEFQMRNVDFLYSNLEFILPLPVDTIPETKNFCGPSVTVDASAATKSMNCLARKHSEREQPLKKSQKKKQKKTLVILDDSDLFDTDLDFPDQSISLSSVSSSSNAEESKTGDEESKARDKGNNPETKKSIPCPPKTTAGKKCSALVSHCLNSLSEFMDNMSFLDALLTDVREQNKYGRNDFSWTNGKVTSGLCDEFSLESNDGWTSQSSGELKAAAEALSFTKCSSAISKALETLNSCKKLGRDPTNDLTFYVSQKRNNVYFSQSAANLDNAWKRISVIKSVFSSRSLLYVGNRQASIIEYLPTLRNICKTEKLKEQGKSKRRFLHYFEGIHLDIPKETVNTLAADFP
ATP-dependent 6-phosphofructokinase (Trypanosoma brucei brucei), sequence (O15648 whole entry, looked up): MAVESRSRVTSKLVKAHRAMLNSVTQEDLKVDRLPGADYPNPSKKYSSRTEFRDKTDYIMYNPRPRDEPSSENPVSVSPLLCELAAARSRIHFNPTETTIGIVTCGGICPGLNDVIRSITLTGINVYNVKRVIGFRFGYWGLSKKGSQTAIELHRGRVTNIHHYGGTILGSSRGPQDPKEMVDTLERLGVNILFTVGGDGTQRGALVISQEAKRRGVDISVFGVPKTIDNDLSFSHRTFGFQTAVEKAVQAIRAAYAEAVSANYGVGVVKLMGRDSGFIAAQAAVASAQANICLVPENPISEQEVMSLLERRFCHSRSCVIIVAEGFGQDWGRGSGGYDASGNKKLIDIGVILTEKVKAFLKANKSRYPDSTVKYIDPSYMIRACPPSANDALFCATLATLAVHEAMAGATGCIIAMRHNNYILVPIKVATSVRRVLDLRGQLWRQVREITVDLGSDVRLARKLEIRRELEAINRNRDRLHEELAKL

Turning to `C=C[C@@H]1CN2CC[C@@H]1C[C@H]2[C@H](O)c1ccnc2ccc(OC)cc12`, the Potency result in assay [1], in assay [2], in assay [3], in assay [4], in assay [5] and in assay [6] was “inactive” in each case. For the same compound, in assay [6], the viability change is -4.66%.

For `CC(=O)/C=C1\C(=O)N(C)c2ccccc21`, the Potency result in assay [1], in assay [2], in assay [4] and in assay [6] was “inactive” in each case. For the same compound, the Potency in assay [3] was 10 µM (active). Moreover, the viability change in assay [6] is -4.33%.

For the compound `OC[C@H]1O[C@@H](n2cnc3c(Nc4ccccc4)ncnc32)[C@H](O)[C@@H]1O`, the Potency result in assay [1], in assay [2] and in assay [3] was “inactive” each time. In addition, in assay [4], the Potency is 9.2 µM (active).

For `N=c1ccn2c(n1)O[C@H]1[C@H](O)[C@@H](CO)O[C@H]12`, the Potency entry in assay [1], in assay [2], in assay [3], in assay [4] and in assay [5] was “inactive” throughout. The call in assay [7] was inactive.

`NC(=S)NCCC[C@H](N)C(=O)O`: the Potency result in assay [1], in assay [2], in assay [3], in assay [4] and in assay [6] was “inactive” each time. Further, the viability change in assay [6] amounted to 2.08%.

`NC(=S)c1ccc[n+]([C@@H]2O[C@@H](COP(=O)([O-])OP(=O)(O)OC[C@H]3O[C@@H](n4cnc5c(N)ncnc54)[C@H](OP(=O)(O)O)[C@@H]3O)C(O)C2O)c1` (some centres not stated): the Potency entry in assay [1], in assay [2], in assay [3], in assay [5] and in assay [6] was “inactive” each time. The viability change in assay [6] is -6.67%.

Turning to `CC(C)NC[C@@H](O)c1ccc(O)c(O)c1`, the Potency result in assay [1], in assay [2], in assay [3], in assay [4] and in assay [6] was “inactive” in each case. Further, in assay [6], the viability change was 0.444%.

As to `CC(C)ON([C@@H](C(=O)NO)C(C)C)S(=O)(=O)c1ccc(-c2ccccc2)cc1`, the Potency result in assay [1], in assay [2], in assay [3] and in assay [4] was “inactive” throughout.

Regarding `N#C/C(=C\c1ccc(-c2cc(Cl)ccc2Cl)o1)C(=O)Nc1cccc2ncccc12`, the Potency entry in assay [1], in assay [2], in assay [3] and in assay [4] was “inactive” in each case. For the same compound, in assay [5], the Potency is 16.4 µM (active).

As for `CCCCCCCCc1ccc(-c2ccc(C(=O)O)cc2)cc1`, the Potency result in assay [1], in assay [2], in assay [3] and in assay [4] was “inactive” each time.

With `NCC1OC(O[C@H]2[C@H](O)[C@@H](OC3C(O)C(N)CC(N)C3OC3OC(CO)C(O)C(O)C3N)O[C@@H]2CO)C(N)C(O)C1O` (some centres not stated), the Potency entry in assay [1], in assay [2], in assay [3], in assay [5] and in assay [6] was “inactive” throughout. Besides, the viability change in assay [6] was found to be 1.58%.

In the case of `CNc1ncnc2c1ncn2[C@@H]1O[C@H](CO)[C@@H](O)[C@H]1O`, the Potency entry in assay [1], in assay [2], in assay [3], in assay [5] and in assay [6] was “inactive” in each case. Also, the viability change in assay [6] was -0.614%.

Consider `CN(C)CCCO[C@@H]1[C@H]2OC(C)(C)O[C@H]2O[C@@H]1[C@H](O)CO`, for which the Potency entry in assay [1], in assay [2], in assay [3], in assay [4] and in assay [6] was “inactive” each time. For the same compound, the viability change in assay [6] was determined as 3.16%.

Take `Nc1ncnc2c1c(I)cn2[C@@H]1C[C@H](N)[C@@H](O)[C@H]1O`: the Potency result in assay [1], in assay [2], in assay [3] and in assay [4] was “inactive” in each case. In assay [5], the Potency is 5.17 µM (active).

For the compound `C=CC(C)=C[C@@]1(C)SC(=O)C(C)=C1O`, the Potency result in assay [1], in assay [2], in assay [3], in assay [4] and in assay [6] was “inactive” each time. Also, the viability change in assay [6] worked out at 1.42%.

For `O=C(O)[C@@H]1C[C@@H](C(=O)O)N1`, the Potency result in assay [1], in assay [2], in assay [3], in assay [4] and in assay [6] was “inactive” in each case. The activation in assay [8] is 1.06% (inactive). Further, in assay [6], the viability change came to 2.33%.

Take `Nc1nc(Cl)nc2c1ncn2[C@@H]1O[C@H](CO)[C@@H](O)[C@H]1O`: the Potency result in assay [1], in assay [2], in assay [3], in assay [4], in assay [5] and in assay [6] was “inactive” each time. Moreover, the viability change in assay [6] is -2.02%.

As for `Cc1cc(NC2CCCCC2)nc(-n2nc(C)cc2C)n1`, the Potency entry in assay [1], in assay [2], in assay [3], in assay [4] and in assay [6] was “inactive” in each case. Besides, the viability change in assay [6] was -6.43%.

`CO/S(=N\S(=O)(=O)c1ccc(Cl)cc1)c1ccc([N+](=O)[O-])cc1` (configuration not stated): the Potency result in assay [1], in assay [2], in assay [3], in assay [4], in assay [5] and in assay [6] was “inactive” each time. Also, the viability change in assay [6] was -1.86%.

With `Nc1ncnc2c1ncn2[C@@H]1O[C@H](COP(=O)(O)CP(=O)(O)OP(=O)(O)O)[C@@H](O)[C@H]1O`, the Potency entry in assay [1], in assay [2], in assay [3], in assay [4], in assay [5] and in assay [6] was “inactive” throughout. Also, the viability change in assay [6] is -5.53%.

As for `O=P(O)(O)C(Cl)(Cl)P(=O)(O)O`, the Potency entry in assay [1], in assay [2], in assay [3], in assay [4], in assay [5] and in assay [6] was “inactive” each time. Besides, in assay [6], the viability change was 4.97%.

As for `OCC1O[C@H]([S-])[C@H](O)[C@@H](O)[C@@H]1O.[Au+]` (some centres not stated), the Potency entry in assay [1], in assay [2], in assay [3], in assay [4] and in assay [6] was “inactive” each time. Further, the viability change in assay [6] was -19.1%.

For the compound `CC12C(=O)OC(=O)C1(C)C1CCC2O1` (configuration not stated), the Potency result in assay [1], in assay [2] and in assay [3] was “inactive” each time. Besides, the figures for the Potency in assay [4] and in assay [5] were 2.91 µM (active) and 14.6 µM (active), respectively. Besides, the activation in assay [8] was -0.25% (inactive).

`CN1CC(=O)N/C1=N/C(=O)Nc1cccc(Cl)c1`: the Potency entry in assay [1], in assay [2], in assay [3], in assay [4] and in assay [6] was “inactive” in each case. Moreover, in assay [6], the viability change was -1.94%.

For `NC[C@H]1O[C@@H](n2cnc3c(N)ncnc32)[C@H](O)[C@@H]1O`, the Potency entry in assay [1], in assay [2], in assay [3], in assay [4], in assay [5] and in assay [6] was “inactive” throughout. Moreover, in assay [6], the viability change is 9.27%.

As for `O=[N+]([O-])c1ccc(CSc2ncnc3c2ncn3[C@@H]2O[C@H](CO)[C@@H](O)[C@H]2O)cc1`, the Potency result in assay [1], in assay [2], in assay [3] and in assay [4] was “inactive” in each case. For the same compound, in assay [5], the Potency is 0.0206 µM (active).

As to `Cc1ccc(S(=O)(=O)/C=C/C#N)cc1`, the Potency result in assay [1] and in assay [2] was “inactive” in each case. Also, the Potency in assay [3] is 12.6 µM (active); in assay [5], 20.6 µM (active).

With `Nc1nc(Nc2ccccc2)nc2c1ncn2[C@@H]1O[C@H](CO)[C@@H](O)[C@H]1O`, the Potency result in assay [1], in assay [2], in assay [3] and in assay [6] was “inactive” each time. Besides, the Potency in assay [5] was 5.8 µM (active). Besides, the viability change in assay [6] was -0.505%.

As for `N.N.N.N.N.N.N.N.N.N.N.N.N.N.O.O.[Ru+4].[Ru+5].[Ru+5]`, the Potency entry in assay [1], in assay [2], in assay [3] and in assay [4] was “inactive” each time.

Turning to `Cc1cc2c(cc1Cl)N(C(=O)Nc1ccc(Oc3cccnc3C)nc1)CC2`, the Potency entry in assay [1], in assay [2] and in assay [4] was “inactive” in each case. The Potency in assay [3] is 14.1 µM (active); in assay [6], 7.31 µM (active). Besides, the viability change in assay [6] was -19.7%.

On to `COc1cc(SC)ccc1C(=O)N1CCC(Cc2ccccc2)CC1`, for which the Potency result in assay [1], in assay [2], in assay [3], in assay [4] and in assay [6] was “inactive” each time. Further, the viability change in assay [6] was 1.59%.

As to `O=[N+]([O-])c1ccc2c(c1)S(=O)(=O)C=C2`, the Potency result in assay [1], in assay [2], in assay [3] and in assay [4] was “inactive” each time.

For the compound `NS(=O)(=O)C#Cc1ccccc1`, the Potency result in assay [1], in assay [2] and in assay [3] was “inactive” each time.
